Screening data (PubChem)
Six1-Eya2 blk = blocks human Six1 binding to Eya2. AlphaScreen GST-Six1/His-Eya2 binding, biochemical; hits give low values. activity change, % (no concentration beside the values). 0.56% of 360,000 active. AID 651725; note: % is set by controls: 0 for no effect and ±100 for the full control effect
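Six1/Eya2 binding was read as AlphaScreen signal after compounds were pinned into GST-Six1 plus His-tagged Eya2 (5X stock 250/500 nM) in pH 8.0 Tris/NaCl/TCEP buffer, beads added, then incubated 1 h, 37 C, dark.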
MBNL1 CUG block = inhibitors of human MBNL1 binding to CUG repeat RNA; TR-FRET MBNL1-His/biotin-(CUG)12 binding, 665/545 ratio; Potency, µM (series often up to 57.5 µM), for the others: at the highest dose activity change, negative = inhibition, usual class: inhibitors; 0.036% of 280,000 active; active = well fitted inhibition curve with a large enough effect in the signal ratio, with a control signal flat, not every such curve was filed as active; inconclusive = small, poorly fitted or top-dose-only effect, or effect the other way, or a change in a side signal; inactive = no such curve, though single readings can be large or run the other way; the % refers to the signal ratio; note: potency is the fitted concentration of half-maximal effect; % is set by controls: 0 for no effect and ±100 for the full control effect
Target sequence (Q9NR56 whole entry, looked up): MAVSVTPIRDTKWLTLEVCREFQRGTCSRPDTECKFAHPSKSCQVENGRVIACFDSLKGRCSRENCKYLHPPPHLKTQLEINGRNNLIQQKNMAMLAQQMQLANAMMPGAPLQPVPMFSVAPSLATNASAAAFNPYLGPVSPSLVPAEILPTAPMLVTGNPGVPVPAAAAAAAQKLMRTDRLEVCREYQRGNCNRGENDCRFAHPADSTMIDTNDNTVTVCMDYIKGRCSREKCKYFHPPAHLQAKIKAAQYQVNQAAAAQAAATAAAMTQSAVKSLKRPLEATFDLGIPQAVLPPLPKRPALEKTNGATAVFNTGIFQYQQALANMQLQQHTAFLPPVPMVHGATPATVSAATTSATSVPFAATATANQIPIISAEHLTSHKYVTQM
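Ratiometric TR-FRET (665 over 545 nm, excitation 340 nm) tracks disruption of MBNL1-His/biotin-(CUG)12 complex after 60 min at room temperature, with compounds at 92 nM to 58 uM final.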
Mito fusion act = inhibitors of mitochondrial division or activators of mitochondrial fusion | S. cerevisiae fusion-defective mutant growth rescue, CellTiterGlo 48 h | Potency, µM (series often up to 46.1 µM), without a hit: at the top dose growth rescue (activation), actives largely listed as activators | 0.23% of 320,000 active | AID 485298; active = well fitted activation curve with a large enough effect; inconclusive = small, poorly fitted or top-dose-only effect; inactive = no such curve, though single readings can be large or run the other way; note: potency is the fitted concentration of half-maximal effect; % of control where 0% means no effect; nearly all actives have a fitted effect of over 45% in size
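Temperature-sensitive fusion-defective S. cerevisiae (e.g. fzo1-1, mgm1-5) were grown with compound in YPEG medium (3% ethanol, 3% glycerol) for 48 hours at 37C. Growth rescue was measured as viability by CellTiterGlo luminescence after 10 minutes at ambient.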
uPA generation = inhibitors of cell surface uPA generation. cell surface uPA generation assay, qHTS. Potency, µM (series often up to 38.3 µM), for the others: at the highest dose activity change, negative = inhibition, most hits filed as inhibitors. 0.31% of 330,000 active; active = well fitted inhibition curve with a large enough effect; inconclusive = small, poorly fitted or top-dose-only effect; inactive = no such curve, though single readings can be large or run the other way; tested in mouse RAW 264.7 cells; note: potency is the fitted concentration of half-maximal effect; % is set by controls: 0 for no effect and ±100 for the full control effect; nearly all actives have a fitted effect of over 55% in size
CtBP-E1A inh = CtBP/E1A binding inhibition; 0.49% of 340,000 active; AlphaScreen GST-E1A/His-CtBP binding, 1536-well; hits give low values; activity change, % (concentration not given with the values); AID 651724; note: % is set by controls: 0 for no effect and ±100 for the full control effect
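GST-E1A and His-tagged CtBP (125 nM each as 5X stock) were preincubated with pin-transferred compound for 2 h at 37 °C in the dark, then glutathione donor and nickel acceptor beads were added for 1 h before AlphaScreen reading.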
* hit, by the source's call; ? = inconclusive; nt = not tested or not shown; [ ] = another dose, or the depositor's remark. Only some compounds are listed: those with a hit (about 1.1% of all), similar ones and a draw of the others. Cut-off read from the data, not from the text of the source, unless noted: active = activity change below about -65%; inconclusive = mostly about -30% to -63%; inactive = weaker than that.

SMILES	Six1-Eya2 blk	MBNL1 CUG block	Mito fusion act	uPA generation	CtBP-E1A inh
COc1ccc(C2CC(=O)N3CN(c4ccc(C)c(Cl)c4)CSC3=C2C#N)cc1OC (stereo not given)	5	3%	1%	7.1µM*	2
COc1ccccc1Cc1c(-c2ccc(Cl)cc2)nc2ccc(Br)cn12	-4	nt	nt	nt	1
COc1ccc(CN2C(=O)CCC2(C)c2nnnn2-c2ccc3c(c2)OCCO3)cc1 (stereo not given)	8	nt	nt	nt	4
C[C@H]1O[C@@H](n2cc(F)c(=O)[nH]c2=O)[C@H](O)[C@H]1O	nt	nt	1%	nt	nt
COc1ccc(OC)c(/C=C/C(=O)OCC(=O)N2CCCC2)c1	-10	nt	0%	-7%	nt
COC(=O)c1cnc(Nc2nc(C(N)c3ccccc3Cl)cs2)nc1C(F)(F)F (stereo not given)	-5	nt	nt	nt	-12
O=C(c1cccc(S(=O)(=O)N2CCOCC2)c1)N(Cc1ccco1)Cc1cccs1	-4	nt	3%	?	2
COc1ccc(OC)c(/C=N/Nc2nncn2/N=C/c2cc(OC)ccc2OC)c1	-13	5%[11.5 µM]	18%	10µM*	-3
N#C/C(=C\c1ccc(O)c(O)c1)C(=O)NCCCc1ccccc1	1	47%	?	3.5µM*	?
O=C(N/N=C/c1ccccc1O)c1ccc2c(c1)OCO2	?	6%	-19%	-3%	-78*
COc1cc2oc(=O)ccc2cc1-c1c(OC)ccc2ccc(=O)oc12	-1	nt	nt	8.9µM*	-1
Nc1[nH]c(C(=O)c2ccccc2)c(-c2cccnc2)c1C(=O)NCCc1ccc(Cl)cc1Cl	0	nt	nt	nt	-12
CCC(O)CNC(=O)NC(=C(Cl)Cl)c1ccc(C)c(F)c1 (stereo not given)	8	-2%	-3%	10µM*	-11
Cc1cc2ncc(-c3ccc(Cl)cc3)c(N)n2n1	-7	-16%	8%	3.5µM*	0
O=C(Nc1nc(-c2ccccn2)cs1)C1CC1	?	1%	-8%	-24%	-72*
O=C(CN1CCCC1)N/N=C/c1c(O)ccc2ccccc12	-90*	?	2%	5µM*	-91*
O=C(Nc1nc(-c2ccccc2)cs1)C1CCCCN1S(=O)(=O)c1ccc(Cl)cc1 (stereo not given)	-11	0%	18µM*	nt	-8
Cc1c(C#N)c(NC(=O)CCl)n(Cc2cccs2)c1C	-2	-4%	4%	5µM*	-1
Cc1ccc(C2=CC(=O)C[C@H](c3ccc4c(c3)OCO4)C2)cc1	-15	nt	4µM*	-19%	-8
COc1ccc([C@]23Cc4cc(C#N)ccc4C(O2)C2=C(CC4(CCCCC4)OC2=O)O3)cc1	nt	12%[11.5 µM]	2%[9.22 µM]	nt	nt
CNC(=O)C[C@H]1C(=O)N(CCc2ccccc2)C[C@@H]1Cc1ccccc1	0	nt	nt	nt	3
O=c1c(-c2c(O)cc(O)c3c(=O)cc(-c4ccc(O)cc4)oc23)c(-c2ccc(O)cc2)oc2cc(O)cc(O)c12	-68*	-14%	-4%	11%	-16
COCCn1c(SCc2nc3sc(C(=O)OC)c(C)c3c(=O)[nH]2)nc2ccccc21	3	-2%	0%	0%	1
COc1cc2[nH]c(=S)nc(NCc3cccc(Cl)c3)c2cc1OC	?	?	-35%	-14%	nt
CCCCn1c(N)c(N(CCOC)C(=O)C2CCN(c3ncnc4sc(C)c(C)c34)CC2)c(=O)[nH]c1=O	2	nt	1%	2%	-90*
SMILES	Six1-Eya2 blk	MBNL1 CUG block	Mito fusion act	uPA generation	CtBP-E1A inh
CC1=Nc2cc(C(=O)N3CCCC3)ccc2Sc2c(C)ccc(C)c21	11	3%	25%	4µM*	nt
COC(=O)[C@@]12C[C@@H](CC(=O)N3CCOCC3)C(=O)N(Cc3cccc4ccccc34)C1=CCC(C)(C)C2	-4	nt	nt	nt	-9
Cn1cc(CCC(=O)NCc2cccc(Cl)c2)c2ccccc21	-5	-7%	32µM*	0%	-5
CNc1cccc2c1C(=O)c1ccccc1C2=O	-87*	?	13%	0%	-3
c1ccc(-c2nc(-c3ccccn3)no2)cc1	0	-4%	-2%	?	-25
Cc1cccc2cc(CN(Cc3nnnn3C3CCCCC3)C3CCCC3)c3nnnn3c12	2	1%	11µM*	0%	4
CC(C)CC1NC(=O)c2cccnc2-n2c1nc1cc(F)ccc1c2=O (stereo not given)	-5	nt	nt	nt	-1
O=C1C=CC(=C(c2ccc(O)cc2)c2ccc(O)cc2)C=C1	1	nt	1%	2µM*	6
OC[C@H]1O[C@H](n2cnc3c(N[C@H]4CCC[C@@H]4O)ncnc32)[C@H](O)[C@@H]1O	nt	nt	-30%	nt	nt
CC(=O)c1ccc(NC(=O)COC(=O)c2ccccc2N=Nc2ccc(N(C)C)cc2)cc1	-68*	?	10%	-12%	0
CC1=NN(c2nc3ccccc3[nH]2)C(=O)/C1=C/N(C)C	?	6%	-12%	-20%	?
CC1(C)CC(=O)C(C(c2ccc3c(c2)OCO3)C2C(=O)CC(C)(C)CC2=O)C(=O)C1	-5	nt	nt	nt	5
O=C(Nc1ccc2nc3n(c(=O)c2c1)CCCC3)c1cccc([N+](=O)[O-])c1	-66*	?	-1%	11%	0
COC(=O)C[C@H]1CC[C@@H](NC(=O)c2ccncc2)[C@@H](CO)O1	4	nt	nt	nt	2
CC1CCCCC1NC(=O)c1c(O)nc2ccccn2c1=O (stereo not given)	6	nt	17%	-3%	-4
Oc1ccccc1N=Nc1ccccc1O	-86*	31%	-5%	?	nt
Cc1cc(C)n2c(Nc3ccc4c(c3)OCCO4)c(-c3ccco3)nc2n1	nt	5%	-2%	nt	nt
COCCCn1c(SCC(=O)Nc2ccc(OC)cc2)nc2c(sc3ccccc32)c1=O	nt	nt	-2%	nt	nt
O=[N+]([O-])c1ccc(Cl)c(CN2CCN(c3ncc(Cc4ccccc4)cn3)CC2)c1	-13	nt	nt	nt	-9
COC(=O)[C@]12CCCCC=C1N(Cc1ccc3c(c1)OCO3)C(=O)[C@H](CC(=O)NCc1ccc(OC)c(OC)c1)C2	-8	nt	nt	nt	5
CCOC(=O)C(Cc1c[nH]c2cc([N+](=O)[O-])ccc12)(NC(C)=O)C(=O)OCC	-2	nt	nt	-2%	6
Nc1[nH]c(N=NC(=O)c2ccccc2O)c2ccccc12	-78*	14%	4%	-9%	?
COCCN1CN(S(=O)(=O)c2ccc(Cl)cc2)c2nc3ccccc3nc21	-8	5%	-1%	-5%	-1
